Source: PubChem (several laboratories)
Rows were chosen to be rich in hits. Some 1.8% of all compounds tested hit in one or more screens of this group.
UBC13 inh = human UBC13 polyubiquitination inhibition | P61088 | UBC13 polyubiquitin chain formation, TR-FRET | inhibition, % at 20 µM | 330,000 tested, 0.47% active; in the data active = inhibition above about 45%, passing the limit was not always enough
Target sequence (P61088 whole entry, looked up): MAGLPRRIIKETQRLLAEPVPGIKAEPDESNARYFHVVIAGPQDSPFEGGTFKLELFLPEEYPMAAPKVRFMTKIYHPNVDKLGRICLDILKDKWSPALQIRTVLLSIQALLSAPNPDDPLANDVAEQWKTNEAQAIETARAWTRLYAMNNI
MBD2 inh = MBD2-methylated oligo binding inhibition | Q9UBB5 | TR-FRET, MBD2 binding to methylated oligonucleotide | inhibition, % at 4.4 µM | 370,000 tested, 0.31% active; in the data active = inhibition above about 13%
Neddyl block = inhibitors of human cullin neddylation; TR-FRET cullin neddylation, biochemical; calls only at 25 µM; 360,000 tested, 0.58% active; AID 651699; in the data active = inhibition above about 36%
UHRF1 MBD2 ctr = blocks human UHRF1 binding to methylated DNA; UHRF1 binding to methylated oligo, TR-FRET; inhibition, % at 4.4 µM; 370,000 tested, 0.75% active; in the data active = inhibition above about 21%;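 note: UHRF1 SRA domain binding a hemimethylated CpG hairpin DNA probe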
Large screens that a line does not name were inactive.

Cc1ccc(-c2nc3ccccc3c(=O)n2Cc2ccccc2)cc1	none
O=C(CCC(=O)Nc1ccc(F)cc1)N/N=C/c1ccc(O)cc1O	UHRF1 MBD2 ctr 24
CC(/C=N/NC(=O)c1ccc(CN2c3cccc4cccc(c34)S2(=O)=O)cc1)c1ccccc1 (centres undefined)	none (not shown: Neddyl block)
COc1ccccc1Nc1cc(N2CCOCC2)c2nonc2c1[N+](=O)[O-]	none
Cc1ccc(-c2nc3cnccn3c2Nc2ccc3c(c2)OCO3)cc1	none
O=C(O)c1ccc(NC(=O)c2ccc(COc3ccccc3)o2)cc1	UHRF1 MBD2 ctr 26
COc1ccc(OCc2cc(C(=O)N3CCN(CC4CC4)CC3)no2)c(Cl)c1	none
C=CCc1c(C)c(C#N)c2nc3ccccc3n2c1NCCN(C)C	Neddyl block active
CC1CCN(C(=S)c2cn(Cc3cccc(F)c3)c3ccccc23)CC1	UHRF1 MBD2 ctr 29
CCOC(=O)c1ccc(N2CSC3=C(C#N)C(c4ccc(OC)cc4OC)CC(=O)N3C2)cc1 (centres undefined)	none
COc1cc2c(cc1OC)C(C1C(=O)CCCC1=O)N(C(=O)CCl)CC2 (centres undefined)	none (not shown: Neddyl block)
Cc1ccc2c(c1)COc1c3ccc(C(=O)N[C@@H](C)CO)cc3nn1-2	Neddyl block active
COc1cc(C(=O)N2CCN(C(=O)CC(C)C)CC2)cc(OC)c1OC	UHRF1 MBD2 ctr 31
C#CCOCCOCCOCCNc1nc(N2CCN(C(=O)[C@H]([C@@H](C)CC)n3cc([C@@H](N)CO)nn3)CC2)nc(N2CCN(C(=O)[C@H](CCCCN)n3cc([C@@H](N)CO)nn3)CC2)n1	none
O=[N+]([O-])c1cc(NS(=O)(=O)c2ccc(Cl)nc2)ccc1Cl	none
COC(=O)c1cc(NC(C)=O)ccc1N1CCOCC1	none
O=C(NCC(O)c1ccc([N+](=O)[O-])cc1)Nc1ccccc1 (centres undefined)	none
CC(O)(c1ccc(F)c(F)c1)c1nc(-c2csc3ccccc23)cs1 (centres undefined)	none (no result: UBC13 inh)
Cc1cccc(C)c1NC(=O)C1(NC(=O)Cn2cccc([N+](=O)[O-])c2=O)CCCCC1	UHRF1 MBD2 ctr 23.6
CCN(CC)CCNc1ncnc2c1sc1nc(N3CCCC3)c3c(c12)CC(C)(C)OC3	UHRF1 MBD2 ctr 22.7
CCC1CCCCN1C(=O)CSc1nc2c([nH]c3ccccc32)c(=O)n1C (centres undefined)	none
CC[C@@H]1C(c2ccccc2)=NN(c2ccccc2)[C@H]1C(=O)N1CCOC1=O	Neddyl block active (not shown: UBC13 inh)
COc1ccc(-c2oc3ncn4nc(COc5ccccc5)nc4c3c2-c2ccc(OC)cc2)cc1	none (not shown: Neddyl block)
CCc1c(O)nc(SCC(=O)N2CCOCC2)n(-c2ccccc2)c1=O	none
COc1ccc2oc(C(=O)NC3(C)CCS(=O)(=O)C3)c(C)c2c1 (centres undefined)	Neddyl block active
COc1ccc(/C=C/C(=O)NCCNC(=O)c2ccccc2)cc1OC	UHRF1 MBD2 ctr 24.6
CCCCN1C(=O)C(=O)NC[C@@H]1CC1CCCCC1	UHRF1 MBD2 ctr 48 (no result: UBC13 inh)
Cc1cccc(-c2nnc(SCCC(=O)N3CCOCC3)o2)c1	none
CC1CN(C(=O)c2ccccc2Oc2ccccc2)CC(C)O1 (centres undefined)	UHRF1 MBD2 ctr 32.9
Cn1c(C(=O)NCCCN2CCN(c3ccccc3F)CC2)cc2c(=O)[nH]c3ccccc3c21	none
Cc1cccn2c(=O)c(C=O)c(N3CC(C)OC(C)C3)nc12 (centres undefined)	none
CCOC(=O)C(=O)Nc1cc(C)on1	UHRF1 MBD2 ctr 22.2
COc1ccc(C)cc1N(C(=O)c1snc(C(N)=O)c1N)C(C(=O)NC1CCCCC1)c1ccc(C)o1 (centres undefined)	Neddyl block active
COC(=O)C(N)Cc1ccc(O)c(O)c1 (centres undefined)	none
CCOC(=O)c1ccc(NC(=O)C(=O)NCc2ccco2)cc1	UHRF1 MBD2 ctr 24 (not shown: Neddyl block)
Cc1nc(NC(=O)COC(=O)[C@@H](NC(=O)c2ccco2)C(C)C)c(Cl)cc1Cl	UHRF1 MBD2 ctr 42
COCCNC(=S)Nc1ccc(S(=O)(=O)Nc2ncccn2)cc1	none
O=C(O)c1sccc1Oc1ccc(NS(=O)(=O)c2cccc(F)c2)cc1	UHRF1 MBD2 ctr 31
CCNS(=O)(=O)c1ccc(NC(=O)Nc2ccccc2OC)cc1	UHRF1 MBD2 ctr 23
COc1ccccc1NC(=O)N1CCN(c2ccc3nnc(-c4ccc(F)cc4)n3n2)CC1	none
N=c1n(CC(=O)c2cccs2)c2ccccc2n1Cc1ccccc1	UHRF1 MBD2 ctr 25
C#CCn1c2ccccc2c(=O)n1C(C)CBr (centres undefined)	none (not shown: UBC13 inh, Neddyl block)
